# Assay outcomes as filed in PubChem BioAssay.
# Tau fibril ThT: blocks human tau fibril formation measured by thioflavin T; recombinant tau K18 P301L, heparin-induced fibrillization, ThT fluorescence; P10636; AID 1460; Potency, µM (series often up to 57.4 µM), inactives show at the top dose activity, negative = inhibition, hits mostly inhibitors; hit rate 2.1% among 270,000; active = well fitted curve in the direction sought with a large enough effect; inconclusive = small, poorly fitted or top-dose-only effect, or another doubt; inactive = no such curve, though single readings can be large; an effect the other way counts as inactive or inconclusive; note: nearly all actives have a fitted effect of over 55% in size
# Target sequence (P10636 561-689 P618L limits assumed): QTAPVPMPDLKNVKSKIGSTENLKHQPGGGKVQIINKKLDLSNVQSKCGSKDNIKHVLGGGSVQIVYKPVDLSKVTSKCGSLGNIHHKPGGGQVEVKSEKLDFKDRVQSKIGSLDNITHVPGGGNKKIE
#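 Recombinant human tau K18 fragment […] carrying P301L, 15 uM unlabeled plus 0.24 uM Alexa 594-labeled, was fibrillized with 20 uM heparin in 100 mM sodium acetate pH 7 for 6 hr at 37 C; 30 uM ThT fluorescence read after 1 hr.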
# Tau fluor cs: counter-screen for tau fibril formation inhibitors; AID 1463; tau K18 P301L Alexa594 fluorescence, heparin fibrillization; hit rate 0.93% among 280,000; Potency, µM (doses to about 57.7 µM), inactives show at the highest dose activity change, negative = decrease; active = well fitted curve in the direction sought with a large enough effect; inconclusive = small, poorly fitted or top-dose-only effect, or another doubt; inactive = no such curve, though single readings can be large; an effect the other way counts as inactive or inconclusive; note: nearly all actives have a fitted effect of over 55% in size
#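 Human tau K18 P301L (15 uM unlabeled, 0.24 uM Alexa 594-labeled) in 100 mM sodium acetate pH 7 with 20 uM heparin, 6 hr at 37 C. ThT 30 uM added, 1 hr ambient; Alexa 594 FP and total fluorescence read at 555/632 nm.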
# Tau FP inhib: blocks human tau fibril formation measured by polarization. P10636. K18 P301L tau heparin fibrillization, Alexa594 FP, 6 h. Potency, µM (titrated, usually from 57.7 µM), for inactives: at the top dose activity, negative = inhibition, usual class: inhibitors. hit rate 0.39% among 280,000; active = well fitted curve in the direction sought with a large enough effect; inconclusive = small, poorly fitted or top-dose-only effect, or another doubt; inactive = no such curve, though single readings can be large; an effect the other way counts as inactive or inconclusive; note: nearly all actives have a fitted effect of over 55% in size
#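 Steps: dispense K18 P301L tau (15 uM plus 0.24 uM Alexa 594 tracer, final) in pH 7 sodium acetate; add compound; add heparin (20 uM final); incubate 6 hr, 37 C; add ThT (30 uM final); after 1 hr ambient, read FP.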
# ALDH1A1 inh: inhibitors of human aldehyde dehydrogenase 1A1. P00352. Purified ALDH1A1, NADH fluorescence, propionaldehyde substrate. Potency, µM (titrated, usually from 75.3 µM), inactives show at the highest dose activity, negative = inhibition, most hits filed as inhibitors. hit rate 7.3% among 220,000. AID 1030;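 note: plate controls were no enzyme wells and a reference inhibitor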
# JMJD2E inh: inhibitors of human JMJD2E histone demethylase. AID 2147. Potency, µM (series often up to 57.1 µM), for inactives: at the highest dose activity change, negative = inhibition, most hits filed as inhibitors. JMJD2E catalytic domain, FDH-coupled NADH fluorescence (FDH is formaldehyde dehydrogenase). B2RXH2. hit rate 1.6% among 230,000;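 note: 0% = wells with enzyme and -100% = buffer wells without enzyme; nearly all actives have a fitted effect of over 50% in size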
# Target sequence (B2RXH2 1-337 limits assumed): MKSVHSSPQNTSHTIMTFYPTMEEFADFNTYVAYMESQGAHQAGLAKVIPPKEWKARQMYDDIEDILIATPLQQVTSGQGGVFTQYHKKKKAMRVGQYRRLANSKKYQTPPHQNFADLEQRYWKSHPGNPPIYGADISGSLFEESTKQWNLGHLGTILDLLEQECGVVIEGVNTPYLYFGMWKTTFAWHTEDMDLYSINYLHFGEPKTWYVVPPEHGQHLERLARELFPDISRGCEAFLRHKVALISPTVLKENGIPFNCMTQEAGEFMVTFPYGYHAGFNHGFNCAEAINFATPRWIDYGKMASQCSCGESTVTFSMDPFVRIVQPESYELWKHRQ
# HPGD inh: blocks human HPGD enzyme activity | P15428 | purified HPGD, NADH fluorescence kinetic, PGE2 substrate | Potency, µM, without a hit: at the highest dose activity change, negative = inhibition, most hits filed as inhibitors | hit rate 4.3% among 150,000 | AID 894
#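 20 nM HPGD preincubated 15 min at room temperature with compound in 50 mM Tris-HCl pH 8, 0.01% Tween 20. Started with 1 mM NAD+ and 30 uM prostaglandin E2; NADH fluorescence (360/450 nm) read 5 times over 30-s intervals, last minus first.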
# An asterisk follows results filed as active; ? = inconclusive; · = not tested or not shown; [ ] = remark or other dose. Compounds with a hit are over-represented: about 9.9% of the library has one in this group of screens. Unless noted, calls come from the whole dose curve; as a rule, active = well fitted inhibition curve with a large enough effect (not every such curve was filed as active); inconclusive = small, poorly fitted or top-dose-only effect, or another doubt; inactive = no such curve, though single readings can be large or run the other way. Unless noted, % is set by controls: 0 for no effect and ±100 for the full control effect; potency is the fitted concentration of half-maximal effect.
SMILES,Tau fibril ThT,Tau fluor cs,Tau FP inhib,ALDH1A1 inh,JMJD2E inh,HPGD inh
CN1CCN(C(=O)c2ccc(CN(c3ccccc3)S(=O)(=O)c3ccccc3)cc2)CC1,-3%,-4%,-3%,11%,-3%,·
COc1ccc(NCC(=O)Nc2ccc(Cl)cc2C)c(OC)c1,32µM*,?,-14%,4.5µM*,?,7.9µM*
COc1ccc(OC)c(N(CC(=O)Nc2cccnc2)S(=O)(=O)c2ccc(OC)c(OC)c2)c1,-2%,9%,8%,9%,1%,16µM*
COc1ccc(S(=O)(=O)Nc2ccc(S(=O)(=O)N(C)C)cc2)cc1[N+](=O)[O-],0%,5%,2%,13µM*,6%,-8%
CC[C@H](C)[C@H](NC(=O)[C@H](CCCN=C(N)N)NC(=O)[C@H](CCCN=C(N)N)NC(=O)[C@H](CC(C)C)NC(=O)[C@H](Cc1ccccc1)NC(=O)CNC(=O)CN)C(=O)N[C@@H](CCCN=C(N)N)C(=O)N1CCC[C@H]1C(=O)N[C@@H](CCCCN)C(=O)N[C@@H](CC(C)C)C(=O)N[C@@H](CCCCN)C(=O)O,6%,-2%,-2%,7%,·,·
COc1ccc(NC(=O)Cn2ncc3c([nH]c4ccccc43)c2=O)cc1Cl,10%,0%,?,·,·,·
Cc1ccc(S(=O)(=O)NC2CCCCC2)c2nsnc12,-3%,-7%,1%,16µM*,2%,-27%
Cc1ccc(C(=O)N/C(=C/c2ccco2)C(=O)NCC2CCCO2)cc1 (stereo not given),-5%,-2%,2%,?,-16%,-19%
CC1CCN(C(=O)CCCOc2ccc(Cl)cc2)CC1,-2%,6%,6%,?,-1%,2.8µM*
C=CCn1c(Cc2nc3ccc(Cl)cc3[nH]2)n[nH]c1=S,?,-13%,6%,10µM*,-7%,?
COc1ccc(NC(=O)C2C3CC/C=C\CCC32)cc1 (stereo not given),-1%,0%,-1%,·,4%,·
O=C(NC1CC1)C1=C[C@@H](c2c[nH]c3ccccc23)C[C@@H](OCc2ccc(CO)cc2)O1,-13%,-16%,5%,·,25µM*,·
COC(=O)c1c(C)c2c(C)cc3ccccn3c-2c1C(=O)OC,13µM*,?,17%,-6%,9%,-5%
CCOc1ccccc1NS(=O)(=O)c1c(C)nc2sccn2c1=O,-5%,-5%,-4%,·,·,·
COCCNC(=O)/C=C/c1c(Cl)cccc1Cl,2%,1%,5%,-2%,13%,13µM*
CC(C)Cn1c(O)c(N=NC(=O)c2cccc(S(=O)(=O)N3CCCCC3)c2)c2ccccc21,?,-19%,5%,3.5µM*,-3%,-12%
O=c1onc2n1-c1cc(Br)ccc1OC2,-17%,-11%,-8%,-5%,0%,5%
O=C(c1cccc(F)c1)N1CCC2(CCN(Cc3ccccc3)CC2)CC1,·,·,·,-2%,·,-4%
CCN(CC)C(=O)c1ccc2nc3ccccc3nc2c1,1%,-2%,-3%,?,4%,0.89µM*
CCN(CC)S(=O)(=O)c1ccc(C(=O)Nc2cccc(C)c2)cc1,-4%,-28%,?,?,-2%,-11%
COc1cccc(CNC(=O)CCCN2C(=O)CSc3c2c(C)nn3-c2ccccc2)c1,-3%,3%,5%,·,·,·
Cn1c(-c2sc3cc(C(F)(F)F)cnc3c2-c2cccnc2)n[nH]c1=S,-11%,-6%,1%,?,-20%,28µM*
CCNC(=O)CSc1nnc(-c2ccccc2Br)n1-c1cccc(C(F)(F)F)c1,4%,1%,4%,16%,-1%,-10%
CCC(C)(C)n1nnnc1CN1CCC(NC(=O)c2ccc(Br)cc2)CC1,-4%,-5%,-2%,5µM*,6%,-13%
O=C(NCc1nc(-c2ccc(C(F)(F)F)cc2)no1)Nc1ccc(F)cc1F,·,1%,-2%,·,13%,·
SMILES,Tau fibril ThT,Tau fluor cs,Tau FP inhib,ALDH1A1 inh,JMJD2E inh,HPGD inh
O=C1c2oc3ccccc3c(=O)c2C(c2ccc(O)cc2)N1Cc1ccc2c(c1)OCO2 (stereo not given),12%,14%,-8%,·,·,·
Cc1ccc(NC2CC(=O)N(c3ccc(N4CCCCC4)cc3)C2=O)cc1 (stereo not given),?,-15%,1%,?,-2%,-12%
O=C(CN1C(=O)COc2ccc(S(=O)(=O)N3CCOCC3)cc21)N1CCN(c2ccccc2)CC1,-16%,-29%,-5%,·,·,·
CSc1cccc(NC(=O)CN2C(=O)c3ccccc3S2(=O)=O)c1,-7%,-18%,-7%,?,-14%,-3%
COc1cc(/C=C2\SC(=S)N(CCC(=O)Nc3ccccc3)C2=O)cc(OC)c1OC,4%,0%,5%,-3%,3%,·
COc1ccccc1-n1c(C)cc(C=O)c1C,-2%,-3%,3%,14µM*,-14%,-7%
COc1ccc(C(C)=O)cc1COC(=O)c1c(C)noc1C,-5%,2%,1%,22µM*,-3%,-21%
Cc1ccccc1C(=O)Nc1c(C(=O)Nc2cccc(F)c2)oc2ccccc12,1%,-27%,?,·,·,·
CCOc1ccc(NC(=O)C2CCC(CNS(=O)(=O)c3ccc(Br)s3)CC2)cc1 (stereo not given),-11%,-11%,?,·,·,·
CCCn1ccc2c(OCC(=O)Nc3ccc(OC)c(OC)c3)cccc2c1=O,-12%,-20%,-2%,·,·,·
O=[N+]([O-])c1cc(Cl)cc(/C=N/NC(=S)Nc2ccc(S(=O)(=O)N3CCOCC3)cc2)c1O,10µM*,?,6%,·,25µM*,·
O=S(=O)(NC1CCCCC1)c1ccc(-c2csnn2)s1,-1%,-22%,-2%,-4%,-1%,14µM*
O=C(O)c1ccc(Cl)c(S(=O)(=O)Nc2ccc3cn[nH]c3c2)c1,-16%,-6%,1%,22µM*,-3%,·
O=C(NNC1=NCCCCC1)c1ccccc1,-13%,-15%,-9%,6%,16%,14µM*
Cc1cc(-c2nnc(-c3ccccc3)c(-c3ccccc3)n2)c(C)o1,?,-9%,-1%,6.3µM*,-3%,?
O=C(CC12CC3CC(CC(C3)C1)C2)NC(=S)N1CCCCC1,-8%,-14%,-2%,20µM*,?,?
NS(=O)(=O)c1ccc(N=Nc2c(O)c(C(=O)O)cc3ccccc23)cc1,5µM*,?,?,8%[13.5 µM],-11%,-7%
CC(C)=NOC[C@@H](O)COCc1ccco1,-7%[11.5 µM],-1%[11.6 µM],-5%[11.6 µM],-5%[13.5 µM],·,·
O=C(O)CSc1c2c(nc3cc(C(=O)N4CCOCC4)ccc13)CCCC2,-18%,-8%,-7%,-2%,?,4µM*
CCc1cccc(CC)c1NC(=O)C(CC)n1nc(C)n2c(cc3cc(C)ccc32)c1=O (stereo not given),-13%,4%,6%,·,·,·
Cc1cccc(N2CCN(C(=O)c3ccc(NS(=O)(=O)c4c(C)noc4C)cc3)CC2)c1C,?,-17%,0%,14µM*,6%,-21%
